# Measurements as given in ChEMBL document CHEMBL3988442, “University of Dundee, Small-Polar-MMV Screening Library” (2021).
# For part of these data: Results with a measured potency or affinity are listed apart.
# How the values were obtained:
# Design in all cases: scale not given: direction of the effect not stated beside the values
# [1] = molecular target: Protein translocase subunit SecA (Escherichia coli (strain K12)) (UniProt P10408); assay: Assay to Identify E. coli SecA ATPase Inhibitors; format: functional; details: 30 µM
# [2] = molecular target: T1, Ubiquitin-activating enzyme e1, putative (Leishmania donovani (strain BPK282A1)) (UniProt E9BSI1); assay: Leishmania donovani Ubiquitin Activating Enzyme (LdE1); format: functional; details: 30 µM
# T1 sequence (whole entry): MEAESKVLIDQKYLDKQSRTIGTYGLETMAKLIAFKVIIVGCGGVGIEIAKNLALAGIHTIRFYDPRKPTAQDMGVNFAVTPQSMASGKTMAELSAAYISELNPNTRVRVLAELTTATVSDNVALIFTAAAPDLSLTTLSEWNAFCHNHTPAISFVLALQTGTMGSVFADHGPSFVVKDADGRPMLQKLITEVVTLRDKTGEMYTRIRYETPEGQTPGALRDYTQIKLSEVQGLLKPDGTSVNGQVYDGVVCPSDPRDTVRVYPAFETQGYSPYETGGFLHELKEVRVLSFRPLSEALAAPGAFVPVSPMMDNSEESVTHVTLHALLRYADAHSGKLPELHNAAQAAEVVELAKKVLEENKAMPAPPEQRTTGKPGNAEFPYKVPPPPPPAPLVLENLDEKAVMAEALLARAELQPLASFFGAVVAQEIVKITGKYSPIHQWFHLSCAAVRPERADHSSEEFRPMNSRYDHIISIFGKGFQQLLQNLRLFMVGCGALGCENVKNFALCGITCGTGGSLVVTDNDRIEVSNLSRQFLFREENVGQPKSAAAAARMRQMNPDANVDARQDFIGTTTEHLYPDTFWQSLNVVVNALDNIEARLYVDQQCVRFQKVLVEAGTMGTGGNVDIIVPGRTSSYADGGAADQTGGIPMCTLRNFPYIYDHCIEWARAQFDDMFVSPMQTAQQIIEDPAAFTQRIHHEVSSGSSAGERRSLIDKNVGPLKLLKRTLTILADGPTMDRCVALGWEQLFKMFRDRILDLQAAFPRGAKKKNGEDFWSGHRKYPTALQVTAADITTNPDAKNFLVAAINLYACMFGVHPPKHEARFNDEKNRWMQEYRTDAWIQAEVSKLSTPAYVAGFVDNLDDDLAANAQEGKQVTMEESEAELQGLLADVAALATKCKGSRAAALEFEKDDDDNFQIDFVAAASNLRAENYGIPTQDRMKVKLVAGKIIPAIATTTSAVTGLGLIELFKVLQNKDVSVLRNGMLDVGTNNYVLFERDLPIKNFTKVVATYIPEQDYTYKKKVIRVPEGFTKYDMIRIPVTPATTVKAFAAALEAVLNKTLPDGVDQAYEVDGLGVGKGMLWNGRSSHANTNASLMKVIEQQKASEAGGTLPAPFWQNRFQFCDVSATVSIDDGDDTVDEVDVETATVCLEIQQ
# [3] = molecular target: T2, Aspartate--tRNA(Asp/Asn) ligase (Mycobacterium tuberculosis (strain ATCC 25618 / H37Rv)) (UniProt P9WFW3); assay: Assay for Asp RNA synthetase-1 from Mycobacterium tuberculosis; format: functional; details: 30 µM; note: in the data most compounds retested in dose-response had high values
# T2 sequence (whole entry): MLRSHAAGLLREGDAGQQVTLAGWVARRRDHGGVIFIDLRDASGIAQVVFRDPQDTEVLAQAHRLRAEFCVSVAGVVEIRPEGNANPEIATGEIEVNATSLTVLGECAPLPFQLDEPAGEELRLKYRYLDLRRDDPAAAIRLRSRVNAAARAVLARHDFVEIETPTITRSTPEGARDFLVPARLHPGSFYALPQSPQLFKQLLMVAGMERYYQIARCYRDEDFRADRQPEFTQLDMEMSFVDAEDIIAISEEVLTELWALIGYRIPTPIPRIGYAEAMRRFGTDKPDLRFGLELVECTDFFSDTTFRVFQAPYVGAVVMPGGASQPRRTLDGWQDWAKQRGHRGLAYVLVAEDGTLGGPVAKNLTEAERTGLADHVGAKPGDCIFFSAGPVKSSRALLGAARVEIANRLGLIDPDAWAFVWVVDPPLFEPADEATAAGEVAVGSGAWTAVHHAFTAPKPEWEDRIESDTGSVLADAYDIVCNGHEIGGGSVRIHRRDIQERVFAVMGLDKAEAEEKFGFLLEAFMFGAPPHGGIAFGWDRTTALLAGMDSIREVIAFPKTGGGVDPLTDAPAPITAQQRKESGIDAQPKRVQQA
# [4] = molecular target: Sialic acid-binding Ig-like lectin 9 (Homo sapiens) (UniProt Q9Y336); assay: Hs-Siglec9 ALPHAscreen SOP 20170721; details: 10 µM
# Trypanosoma cruzi = assay: Trypanosoma cruzi phosphomannomutase and mannose-1-phosphate guanylyltransferase assay; format: functional; details: 10 µM
# [5] = molecular target: T3, Arginase-2, mitochondrial (Homo sapiens) (UniProt P78540); assay: in vitro enzyme assay to detect the production of urea directly proportional to the activity of Arginase II; format: functional; details: 33.3 µM; note: in the data most compounds retested in dose-response had high values
# T3 sequence (whole entry): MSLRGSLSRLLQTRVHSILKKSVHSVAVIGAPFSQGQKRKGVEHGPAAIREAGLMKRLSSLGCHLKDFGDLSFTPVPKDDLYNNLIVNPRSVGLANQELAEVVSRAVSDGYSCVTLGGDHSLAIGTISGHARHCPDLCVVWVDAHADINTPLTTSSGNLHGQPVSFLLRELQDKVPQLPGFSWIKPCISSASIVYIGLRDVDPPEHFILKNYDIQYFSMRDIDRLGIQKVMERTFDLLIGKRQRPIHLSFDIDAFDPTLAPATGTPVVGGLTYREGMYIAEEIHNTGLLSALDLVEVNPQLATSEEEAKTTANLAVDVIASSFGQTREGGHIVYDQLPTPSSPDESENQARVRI
# [6] = molecular target: T4, Proteasome subunit beta (Trypanosoma cruzi) (UniProt O96673); assay: Trypanosoma cruzi proteasome chymotrypsin-like activity (TcProtChymo) assay.; note: in the data most compounds retested in dose-response had high values; format: functional; details: 9.37 µM
# T4 sequence (whole entry): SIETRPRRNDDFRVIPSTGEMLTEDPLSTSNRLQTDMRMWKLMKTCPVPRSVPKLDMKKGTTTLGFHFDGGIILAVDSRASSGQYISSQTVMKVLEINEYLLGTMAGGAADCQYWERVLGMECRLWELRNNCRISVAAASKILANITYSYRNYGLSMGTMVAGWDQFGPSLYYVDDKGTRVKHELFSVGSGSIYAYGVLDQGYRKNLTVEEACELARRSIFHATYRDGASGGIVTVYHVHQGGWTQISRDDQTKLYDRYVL
# Homo sapiens = organism: Homo sapiens; assay: To identify inhibition of the IFN signalling (Jak-Stat) pathway via expression of an eGFP reporter gene under the control of an IFN-stimulated response element (ISRE) containing MxA promoter.; format: functional; details: 30 µM
# [7] = molecular target: Shiga toxin 2 (Escherichia coli O157:H7) (UniProt P09385+P09386); assay: E. coli 0.157:H7 Shiga Toxin SOP - stx2 screening assay; format: functional; details: 30 µM
# [8] = molecular target: T5, Tyrosyl-tRNA synthetase, putative (Trypanosoma cruzi (strain CL Brener)) (UniProt Q4DSP6); assay: Trypanosoma cruzi tyrosyl tRNA synthetase (TcYRS) _High Tyrosine SOP; format: functional; details: 30 µM; note: in the data most compounds retested in dose-response had high values
# T5 sequence (whole entry): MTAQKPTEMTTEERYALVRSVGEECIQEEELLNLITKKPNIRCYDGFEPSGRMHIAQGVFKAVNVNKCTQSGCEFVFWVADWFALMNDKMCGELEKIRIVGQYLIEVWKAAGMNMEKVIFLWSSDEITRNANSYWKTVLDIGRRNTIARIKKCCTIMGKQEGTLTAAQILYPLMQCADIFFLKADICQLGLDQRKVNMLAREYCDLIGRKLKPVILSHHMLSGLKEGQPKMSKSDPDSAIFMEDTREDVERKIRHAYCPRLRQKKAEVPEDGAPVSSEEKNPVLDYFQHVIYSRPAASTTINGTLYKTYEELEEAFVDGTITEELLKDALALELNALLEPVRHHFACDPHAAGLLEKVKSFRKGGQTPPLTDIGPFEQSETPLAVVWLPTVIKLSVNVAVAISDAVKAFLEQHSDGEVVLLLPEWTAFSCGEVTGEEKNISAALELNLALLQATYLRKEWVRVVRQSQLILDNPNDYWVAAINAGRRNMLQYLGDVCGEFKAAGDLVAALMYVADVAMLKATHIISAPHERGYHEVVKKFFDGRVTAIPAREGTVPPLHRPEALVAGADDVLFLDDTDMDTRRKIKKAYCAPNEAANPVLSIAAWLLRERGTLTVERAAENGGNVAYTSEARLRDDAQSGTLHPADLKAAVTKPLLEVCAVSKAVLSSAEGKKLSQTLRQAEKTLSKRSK
# [9] = molecular target: T5, Tyrosyl-tRNA synthetase, putative (Trypanosoma cruzi (strain CL Brener)); assay: Trypanosoma cruzi tyrosyl tRNA synthetase (TcYRS) SOP; format: functional; details: 30 µM
# [10] = molecular target: Chromo domain-containing protein 1 (Saccharomyces cerevisiae (strain ATCC 204508 / S288c) (Baker's yeast)) (UniProt P32657); assay: ScCHD-1 Enzyme Inhibition Assay; format: functional; details: 30 µM; note: in the data most compounds retested in dose-response had high values
# Chain of Chromo domain-containing protein 1 (Saccharomyces cerevisiae (strain ATCC 204508 / S288c) (Baker's yeast)) (P32657 whole entry, the tested form may be a part): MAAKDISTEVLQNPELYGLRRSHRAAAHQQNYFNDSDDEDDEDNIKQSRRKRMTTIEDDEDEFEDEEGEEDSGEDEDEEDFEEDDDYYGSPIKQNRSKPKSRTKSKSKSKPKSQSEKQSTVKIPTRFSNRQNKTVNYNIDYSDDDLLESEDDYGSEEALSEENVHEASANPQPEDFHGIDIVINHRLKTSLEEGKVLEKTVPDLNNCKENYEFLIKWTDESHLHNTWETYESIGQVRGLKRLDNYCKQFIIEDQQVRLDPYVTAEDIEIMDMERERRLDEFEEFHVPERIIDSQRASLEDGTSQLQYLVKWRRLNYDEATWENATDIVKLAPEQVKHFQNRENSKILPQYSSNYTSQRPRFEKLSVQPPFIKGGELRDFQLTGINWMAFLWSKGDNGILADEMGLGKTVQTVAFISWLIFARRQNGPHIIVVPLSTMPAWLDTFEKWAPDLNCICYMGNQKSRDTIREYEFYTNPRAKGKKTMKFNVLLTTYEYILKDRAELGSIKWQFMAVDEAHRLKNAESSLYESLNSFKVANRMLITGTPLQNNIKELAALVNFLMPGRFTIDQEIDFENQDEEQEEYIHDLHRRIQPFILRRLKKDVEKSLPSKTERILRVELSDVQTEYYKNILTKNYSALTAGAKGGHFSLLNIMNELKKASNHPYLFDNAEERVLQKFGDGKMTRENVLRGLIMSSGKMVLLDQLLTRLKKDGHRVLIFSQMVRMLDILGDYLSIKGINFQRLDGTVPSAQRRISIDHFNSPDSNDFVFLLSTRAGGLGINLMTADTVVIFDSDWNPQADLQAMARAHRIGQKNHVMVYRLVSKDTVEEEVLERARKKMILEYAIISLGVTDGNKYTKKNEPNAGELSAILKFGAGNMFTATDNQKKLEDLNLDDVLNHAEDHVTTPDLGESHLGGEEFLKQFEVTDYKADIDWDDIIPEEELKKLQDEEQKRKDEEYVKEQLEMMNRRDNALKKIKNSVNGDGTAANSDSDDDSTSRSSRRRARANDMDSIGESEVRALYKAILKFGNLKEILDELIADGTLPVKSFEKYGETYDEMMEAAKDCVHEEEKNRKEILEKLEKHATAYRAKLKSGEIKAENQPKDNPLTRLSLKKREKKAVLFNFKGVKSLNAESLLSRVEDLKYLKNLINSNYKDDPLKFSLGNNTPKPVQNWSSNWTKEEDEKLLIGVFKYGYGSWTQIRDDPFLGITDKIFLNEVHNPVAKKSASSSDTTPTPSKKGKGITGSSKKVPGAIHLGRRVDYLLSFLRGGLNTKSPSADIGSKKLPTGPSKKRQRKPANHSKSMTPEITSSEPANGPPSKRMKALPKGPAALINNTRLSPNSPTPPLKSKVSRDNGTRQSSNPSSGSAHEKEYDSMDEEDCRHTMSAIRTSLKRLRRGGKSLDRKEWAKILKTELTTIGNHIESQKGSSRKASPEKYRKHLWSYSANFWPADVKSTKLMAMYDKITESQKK
# Chain of Sialic acid-binding Ig-like lectin 9 (Homo sapiens) (Q9Y336 whole entry): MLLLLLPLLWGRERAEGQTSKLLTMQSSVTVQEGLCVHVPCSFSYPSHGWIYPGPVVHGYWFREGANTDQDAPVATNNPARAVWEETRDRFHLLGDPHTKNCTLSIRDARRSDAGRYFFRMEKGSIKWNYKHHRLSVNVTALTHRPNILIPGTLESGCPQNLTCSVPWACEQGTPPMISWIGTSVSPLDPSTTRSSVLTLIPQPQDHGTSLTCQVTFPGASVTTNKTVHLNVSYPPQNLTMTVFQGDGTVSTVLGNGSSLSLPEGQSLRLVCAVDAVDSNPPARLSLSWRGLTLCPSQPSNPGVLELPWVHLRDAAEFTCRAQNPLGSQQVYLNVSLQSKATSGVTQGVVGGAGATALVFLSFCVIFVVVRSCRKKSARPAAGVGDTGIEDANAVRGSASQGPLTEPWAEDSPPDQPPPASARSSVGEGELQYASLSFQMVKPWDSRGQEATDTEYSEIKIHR
# Chain of Protein translocase subunit SecA (Escherichia coli (strain K12)) (P10408 whole entry): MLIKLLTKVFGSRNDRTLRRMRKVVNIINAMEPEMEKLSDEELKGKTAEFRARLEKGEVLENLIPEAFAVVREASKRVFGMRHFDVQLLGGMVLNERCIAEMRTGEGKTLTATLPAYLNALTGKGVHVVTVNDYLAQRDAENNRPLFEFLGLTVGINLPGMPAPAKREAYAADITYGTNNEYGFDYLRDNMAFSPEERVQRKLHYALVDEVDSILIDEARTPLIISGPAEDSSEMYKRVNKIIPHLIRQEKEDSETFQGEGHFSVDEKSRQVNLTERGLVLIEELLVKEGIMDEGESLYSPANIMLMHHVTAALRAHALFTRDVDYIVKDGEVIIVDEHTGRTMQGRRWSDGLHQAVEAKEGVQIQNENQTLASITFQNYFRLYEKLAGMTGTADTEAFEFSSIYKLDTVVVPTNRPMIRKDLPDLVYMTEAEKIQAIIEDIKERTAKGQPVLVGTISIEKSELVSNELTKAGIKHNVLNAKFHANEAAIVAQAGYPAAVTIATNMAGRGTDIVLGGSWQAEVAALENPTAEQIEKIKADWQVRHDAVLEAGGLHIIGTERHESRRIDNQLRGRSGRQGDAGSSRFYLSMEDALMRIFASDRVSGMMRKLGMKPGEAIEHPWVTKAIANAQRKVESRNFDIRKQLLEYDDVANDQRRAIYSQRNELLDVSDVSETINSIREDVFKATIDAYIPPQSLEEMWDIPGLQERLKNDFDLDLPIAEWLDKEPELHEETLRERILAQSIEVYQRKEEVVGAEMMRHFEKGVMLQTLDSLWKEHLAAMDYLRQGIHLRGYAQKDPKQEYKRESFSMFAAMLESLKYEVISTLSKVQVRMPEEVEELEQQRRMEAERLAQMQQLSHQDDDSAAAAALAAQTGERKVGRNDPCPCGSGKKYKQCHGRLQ
compound,measurement,setting,value
Cc1noc(C)c1CN1CCCC2(CCN(C(=O)CC3CC3)C2)C1 (centres undefined),Percent Effect,[1],-8.86%
same,Percent Effect,[2],3.9%
same,Percent Effect,[3],1.46%
same,Percent Effect,[4],3.29%
same,Percent Effect,Trypanosoma cruzi,-0.375%
same,Percent Effect,[5],2.74%
same,Percent Effect,[6],1.97%
same,Percent Effect,Homo sapiens,12.4%
same,Percent Effect,[7],-4.85%
same,Percent Effect,[8],1.93%
same,Percent Effect,[9],-10%
same,Percent Effect,[10],-8.2%
COCCN1C[C@@H]2CN(Cc3cccc(C)n3)C[C@@H]2C1=O,Percent Effect,[1],-2.33%
same,Percent Effect,[2],-1.3%
same,Percent Effect,[3],1.39%
same,Percent Effect,[4],0.23%
same,Percent Effect,Trypanosoma cruzi,-24.2%
same,Percent Effect,[5],2.28%
same,Percent Effect,[6],16.1%
same,Percent Effect,Homo sapiens,1.2%
same,Percent Effect,[7],-2.04%
same,Percent Effect,[8],7.73%
same,Percent Effect,[9],12.5%
same,Percent Effect,[10],-8.2%
CCOCC(=O)N1C[C@@H](NC(C)=O)[C@H](c2ccc(OC)cc2)C1,Percent Effect,[3],-0.287%
Cc1nc(CN2CCO[C@H]3[C@@H](OCc4ccccn4)CC[C@@H]32)cs1,Percent Effect,[1],-6.18%
same,Percent Effect,[2],9.09%
same,Percent Effect,[3],3.07%
same,Percent Effect,[4],-6.32%
same,Percent Effect,Trypanosoma cruzi,-3.6%
same,Percent Effect,[5],-2.43%
same,Percent Effect,[6],10.2%
same,Percent Effect,Homo sapiens,4.6%
same,Percent Effect,[7],-1.17%
same,Percent Effect,[8],4.74%
same,Percent Effect,[9],7.69%
same,Percent Effect,[10],-4.92%
Cc1ccc(N2CCCC(N(C)Cc3cc(C)no3)C2)nn1 (centres undefined),Percent Effect,[3],-1.94%
CC(C)SCC(=O)N1CCc2c(nc(N(C)C)nc2N(C)C)C1,Percent Effect,[3],-3.12%
CCC(C(=O)NC)N(c1cccc(C)c1)S(C)(=O)=O (centres undefined),Percent Effect,[3],-2.86%
CN(C)CCn1c(=O)oc2ccc(NC(=O)C3CCCO3)cc21 (centres undefined),Percent Effect,[3],-2.08%
CCn1nc(CC(C)C)cc1C(=O)N1CC[C@@H](O)C1,Percent Effect,[3],-5.25%
CSCc1nc(C(C)(C)NC(=O)OC(C)(C)C)no1,Percent Effect,[3],-0.954%
Cc1cc(C)n(-c2cc(N3CCN(C(=O)C(C)(C)C)CC3)nc(C)n2)n1,Percent Effect,[3],0.747%
CC(C)(C)N1CC(C(=O)N2CCN(CCc3ccccc3)CC2)CC1=O (centres undefined),Percent Effect,[3],0.448%
CC(C)N(C)CC(=O)NC1CCc2nccn2C1 (centres undefined),Percent Effect,[3],1.39%
CCN(CC)C(=O)CCNC(=O)Cc1nc(-c2ccco2)oc1C,Percent Effect,[3],-1.21%
COCc1nc2n(n1)CCCC2Nc1nc(C2CC2)ns1 (centres undefined),Percent Effect,[3],0.0804%
CCNC(=O)c1ccc(N2CCCC(c3nccn3C(C)C)C2)nc1 (centres undefined),Percent Effect,[3],-3.8%
FC(F)(F)C1CCCn2c(CNCc3ccsc3)nnc21 (centres undefined),Percent Effect,[3],-1.78%
CC(C)CN1CCc2[nH]cnc2C12CCN(C(=O)c1cccnc1)CC2,Percent Effect,[3],1.3%
O=C(NCC(F)(F)F)NC1CCCc2c1cnn2CCO (centres undefined),Percent Effect,[3],-1.62%
O=C(CCNS(=O)(=O)c1ccc2c(c1)CCCC2)NCc1ccoc1,Percent Effect,[3],0.701%
Cc1ccc(C2COCCN2C(=O)c2ccc(CN(C)C)cc2)o1 (centres undefined),Percent Effect,[3],-1.28%
